Autofluor counter: flagged as autofluorescent in microsphere protease counterscreen; compound autofluorescence counterscreen, microsphere flow cytometry; hits give high values; fluorescence intensity (concentration not given with the values); 360,000 tested, 3.1% active; AID 624483; in the data active = fluorescence intensity above about 16000; inconclusive = no clear call, values can overlap the other calls
BoNT F protease: BoNT/F light chain protease inhibitors, primary screen, biochemical, flow cytometry, MLPCN library | Botulinum neurotoxin type F light chain protease (Clostridium botulinum) | Multiplex microsphere protease cleavage assay | inhibition, % at 10 µM | 360,000 tested, 0.22% active; in the data active = inhibition above about 35%, passing the limit was not always enough; inconclusive = no clear call, values can overlap the other calls
BoNT A protease: BoNT/A light chain protease inhibitors, primary screen, biochemical, flow cytometry, MLPCN library; AID 588499, 2011; inhibition, % at 10 µM; multiplex microsphere protease substrate cleavage; Botulinum neurotoxin type A light chain protease (Clostridium botulinum A str. ATCC 3502); 360,000 tested, 0.17% active
MazEF act: activators of E. coli MazEF toxin-antitoxin RNase, primary screen, biochemical, fluorescence, uHTS; Endoribonuclease toxin MazF (Escherichia coli (strain K12)), P0AE70; FAM/BHQ RNA-DNA oligo cleavage fluorescence, 5 h; activation, % at 20 µM; 350,000 tested, 0.32% active; AID 504720, 2011; in the data active = activation above about 50%
Anthrax LF inh2: Bacillus anthracis LF protease inhibitors, primary screen, biochemical, multiplex microsphere, MLPCN library; multiplex microsphere protease cleavage assay; inhibition, % at 10 µM; Lethal factor (Bacillus anthracis), P15917; 360,000 tested, 0.12% active
Target sequence (P15917 whole entry, looked up): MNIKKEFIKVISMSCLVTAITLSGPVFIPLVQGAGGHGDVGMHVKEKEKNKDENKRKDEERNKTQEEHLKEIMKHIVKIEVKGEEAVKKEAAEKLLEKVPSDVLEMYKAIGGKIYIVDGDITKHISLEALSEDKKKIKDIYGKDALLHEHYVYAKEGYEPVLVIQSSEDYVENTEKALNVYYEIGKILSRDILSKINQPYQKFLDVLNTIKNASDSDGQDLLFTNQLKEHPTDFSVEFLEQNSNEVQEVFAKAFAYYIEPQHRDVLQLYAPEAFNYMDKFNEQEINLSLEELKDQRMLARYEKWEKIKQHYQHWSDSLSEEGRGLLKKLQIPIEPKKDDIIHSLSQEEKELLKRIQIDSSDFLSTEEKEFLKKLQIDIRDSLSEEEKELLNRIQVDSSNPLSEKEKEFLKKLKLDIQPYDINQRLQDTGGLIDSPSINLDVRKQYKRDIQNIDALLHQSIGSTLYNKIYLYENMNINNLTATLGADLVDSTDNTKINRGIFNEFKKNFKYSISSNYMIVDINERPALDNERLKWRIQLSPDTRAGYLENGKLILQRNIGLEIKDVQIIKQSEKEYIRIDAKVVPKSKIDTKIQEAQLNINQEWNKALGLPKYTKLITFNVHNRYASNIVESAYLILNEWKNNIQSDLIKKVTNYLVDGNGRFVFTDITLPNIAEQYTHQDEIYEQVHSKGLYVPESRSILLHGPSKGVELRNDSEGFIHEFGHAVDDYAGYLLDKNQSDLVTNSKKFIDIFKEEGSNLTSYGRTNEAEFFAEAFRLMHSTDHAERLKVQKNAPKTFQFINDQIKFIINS
BoNT-A LC CP1: BoNT/A light chain protease inhibitors, confirmation, biochemical, flow cytometry, cherry pick 1 | shares compounds with BoNT F protease | inhibition, % at 10 µM | multiplex microsphere protease assay | 720 tested, 3% active; in the data active = inhibition above about 32%
BoNTF LC inh 1: BoNT/F light chain protease inhibitors, confirmation, biochemical, flow cytometry, cherry pick 1 | 720 tested, under 10 active | multiplex microsphere protease cleavage assay | AID 602140, 2011 | shares compounds with BoNT F protease | inhibition, % at 10 µM; call rule not given here
LF protease CP1: Bacillus anthracis LF protease inhibitors, confirmation, biochemical, multiplex microsphere, cherry pick 1. inhibition, % at 10 µM. 720 tested, under 10 active. shares compounds with BoNT F protease. AID 602142, 2011. multiplex microsphere protease cleavage assay; call rule not given here
Each line names hits and unclear results; the compound was inactive in the other large screens (follow-up assays come after a bar, where shown). Hits are enriched below; roughly 3.7% of the tested compounds scored in any of these assays. Rule as the data show it, unless noted: active = inhibition above about 30%; inconclusive = no clear call, values can overlap the other calls; inactive = below that.

COc1ccc(-c2ccnc(SCC(=O)c3ccc(OC)c(OC)c3)n2)cc1	none
COc1ccccc1Oc1ccc2c(c1)C(=O)N(CC(=O)O)C2=O	BoNT F protease 38 | BoNT-A LC CP1 inactive | BoNTF LC inh 1 inactive | LF protease CP1 inactive
O=S(=O)(Nc1cc2nc3ccccc3nc2n1Cc1ccccc1)c1ccc(Cl)cc1	BoNT A protease 33 | BoNT-A LC CP1 inactive | BoNTF LC inh 1 inactive | LF protease CP1 inactive
COc1ccc(CN(C(=O)CCC(=O)Nc2cc(C)on2)C(C(=O)NC(C)(C)C)c2cccc(OC)c2OC)cc1 (centres undefined)	none
COCC(=O)NCc1ccc2c(c1)cc(C)n2C	none | BoNT-A LC CP1 inactive | BoNTF LC inh 1 inactive | LF protease CP1 inactive
CC1CCC(NC(=O)c2[nH]c(C(F)(F)F)nc2-c2ccccc2)CC1 (centres undefined)	none (no result: MazEF act)
O=C(CCCSc1nc2ccccc2[nH]1)NCc1ccccc1	none
CSc1ccc(C(=O)C2CCCN(CCCn3cccn3)C2)cc1 (centres undefined)	BoNT F protease 37 | BoNT-A LC CP1 inactive | BoNTF LC inh 1 inactive | LF protease CP1 inactive
COc1ccc(NC(=O)c2cc(-c3ccccc3)on2)cc1OC	none
CC(C)OC(=O)CC1C(=O)NCCN1C(=S)NC(=O)c1ccccc1 (centres undefined)	BoNT F protease 35 | BoNT-A LC CP1 inactive | BoNTF LC inh 1 inactive | LF protease CP1 inactive
CN(Cc1cccs1)C(=O)C1CCN(S(=O)(=O)c2ccccc2)CC1	none
NS(=O)(=O)c1ccc(CNC(=O)c2ccccc2SCC(=O)N2CCCC2)cc1	Autofluor counter inconclusive, Anthrax LF inh2 inconclusive
CC(=O)c1cc2c(cc1NS(=O)(=O)c1cccc(C(=O)O)c1)OCO2	none
Cc1nc(C)c(-c2ccn(C(=O)NC(C)C)n2)s1	BoNT F protease 38.3 | BoNT-A LC CP1 inactive | BoNTF LC inh 1 inactive | LF protease CP1 inactive
CCCNC(=O)C1(C)CCCN(C(=O)c2cccc(C(F)(F)F)c2)C1 (centres undefined)	none (no result: MazEF act)
CC(=O)N1CCN(c2ccc(NC(=O)c3ccc(C)cc3)cc2)CC1	none
COc1ccc(C2C(C(=O)OCC(=O)N3CCCCC3)CCC(=O)N2c2ccc(OC)cc2)cc1 (centres undefined)	none
Cc1nc(NCc2ccc3c(c2)OCO3)c2oc3ccccc3c2n1	none
Clc1ccccc1-c1ncc2ccccn12	none | BoNT-A LC CP1 inactive | BoNTF LC inh 1 inactive | LF protease CP1 inactive
Cc1cccn2c(=O)c3cc(C#N)c(=O)n(Cc4cccnc4)c3nc12	none (no result: Autofluor counter, BoNT F protease, BoNT A protease, Anthrax LF inh2)
Cc1ccccc1Cn1nc(C)c(NC(=O)c2cc3nc(-c4ccco4)cc(C(F)(F)F)n3n2)c1C	none | BoNT-A LC CP1 inactive | BoNTF LC inh 1 inactive | LF protease CP1 inactive
COc1cc(NC(=O)CCn2c(=O)[nH]c3ccsc3c2=O)cc(OC)c1	BoNT F protease 41 | BoNT-A LC CP1 inactive | BoNTF LC inh 1 inactive | LF protease CP1 inactive
Nc1nc2ccccc2nc1N1CCCC1	BoNT F protease 41.5, BoNT A protease 31.6 | BoNT-A LC CP1 inactive | BoNTF LC inh 1 inactive | LF protease CP1 inactive
NC(=O)c1ccccc1NC(=O)CC12CC3CC(CC(C3)C1)C2	BoNT F protease inconclusive
COc1ccc(/C=C/C(=O)c2c(C)cc(C)[nH]c2=O)c2ccccc12	BoNT F protease inconclusive
